# Assay results taken from PubChem BioAssay AID463173 (ICCB-Longwood Screening Facility, Harvard Medical School, 2010).
# About 4,300 (8.3%) of roughly 52,000 compounds were called active. Only a selection was taken, and actives are over-represented in it overall. A number with no mark means an inactive call. Rule as the data show it: active = survival mostly below about 52% (no sharp cut-off); inactive = mostly above about 56%.
# Tested on: DeltatarO mutant
# Assay: S. aureus survival, RN4220 and DeltatarO strains – OD600, teichoic acid synthesis inhibitors, primary screen (AID 463173)
# Conditions: S. aureus RN4220 wild type/DeltatarO growth, OD600, 18 h, stronger effect = lower value, screened at 18.75 µg/mL (by protocol)
row,SMILES,survival
1,COc1ccccc1N1CCN(C(=O)c2cc(-c3ccccc3O)on2)CC1,61%
2,Cc1ccc(Cl)cc1NC(=O)Cn1c(=O)c(CNc2ccccc2)cc2cc3c(cc21)OCCO3,95%
3,COc1cc(-c2noc(-c3ccc(NCc4ccccc4)c([N+](=O)[O-])c3)n2)cc(OC)c1OC,79%
4,CCCSc1ncc(Cl)c(C(=O)Nc2scc(-c3ccc(C)cc3)c2C(=O)OCC)n1,62%
5,c1ccc(-c2nnc(SCc3cccnc3)o2)cc1,54% (active)
6,O=C(Cc1ccc(F)cc1)NCCc1csc2nc(-c3ccc(Cl)cc3)nn12,95%
7,COc1cccc(CC(=O)Nc2ccc3nc(N4CCC(C)CC4)cc(C)c3c2)c1,49%
8,COC(=O)c1ccccc1NC(=O)c1cnc(Nc2ccc(OC)cc2)c2ccccc12,61%
9,Cc1ccc(C(=O)Nc2nc3nc(C)cc(=O)n3[nH]2)cc1,91%
10,Cc1ccc(-c2noc(CN(C(=O)c3ccc(C(C)(C)C)cc3)C(C)C)n2)cc1,-4% (active)
11,CCOC(=O)c1noc2ncnc(N3CCN(c4ccccc4OC)CC3)c12,77%
12,COc1ccccc1Cn1ccn(CC(=O)Nc2c(C)cc(C)cc2C)c(=O)c1=O,41% (active)
13,CCOc1ccc(C(=O)c2cn(Cc3ccccc3)c3c(F)cc(F)cc3c2=O)cc1,78%
14,CCOC(=O)c1c(NC(=O)COc2ccc(C(C)(C)C)cc2)sc2c1CCCC2,75%
15,O=c1oc2ccc3ccccc3c2cc1-c1nnc(Nc2cccc(C(F)(F)F)c2)s1,81%
16,COc1ccc(NC(=O)CCn2c(=O)c3cccn3c3ccccc32)c(OC)c1,47% (active)
17,N#Cc1c2c(c(N3CCOCC3)[nH]c1=S)CCCC2,94%
18,CSc1ccc(CNC(=O)CCn2ccc3cc(S(=O)(=O)N4CCC(C)CC4)ccc32)cc1,88%
19,COCCNC(=O)c1ccc(-n2c(-c3ccccc3)cc3c2CCCCC3)cc1,110%
20,O=C(CN1C(=O)CC(c2ccco2)Sc2ccccc21)Nc1cccc(C(F)(F)F)c1 (stereo not drawn),103%
21,Cc1ccccc1Cn1c(=O)n(CCc2ccccc2)c(=O)c2c(C)c(C)sc21,-6% (active)
22,Cc1ccc2c(c1)c1c3n2CCN(C(=O)c2ccc(C(F)(F)F)cc2)C3CCC1 (stereo not drawn),44%
23,CCc1ccc(OC(C)C(=O)Nc2c(C(=O)c3ccccc3)oc3ccccc23)cc1 (stereo not drawn),38%
24,CC(C)c1ccc2c(c1)NC(c1ccc(F)cc1)=NC(c1cccs1)=N2,45% (active)

row,SMILES,survival
1,CCc1ccc(S(=O)(=O)Nc2cc(-c3cn4ccccc4n3)ccc2C)cc1,74%
2,CCCc1c(C)c2ccc(O)c(CN3CCN(c4ccc(F)cc4)CC3)c2oc1=O,52%
3,COc1cc2[nH]c(=O)n(Cc3ccc(C(=O)N4CCN(c5cc(Cl)ccc5C)CC4)cc3)c(=O)c2cc1OC,58%
4,CCOC(=O)CN1C(C(=O)c2ccccc2)=C(OC(=O)C(C)(C)C)c2ccccc2S1(=O)=O,58%
5,CCCCOc1ccc(Cn2c(=O)sc3ccccc32)cc1,-1% (active)
6,CC1CCCN(Cc2c(O)ccc3c(=O)c(Oc4ccc(C(C)(C)C)cc4)c(C(F)(F)F)oc23)C1 (stereo not drawn),17% (active)
7,O=C(Nc1ccc(NC(=O)C2CC2)nc1)c1cccc(F)c1,77%
8,Cc1cc(C(=O)NCc2ccccc2)c2c(C)nn(-c3cccc(F)c3)c2n1,55%
9,COc1ccc(S(=O)(=O)NCC(c2ccc(N(C)C)cc2)N2CCc3ccccc32)cc1 (stereo not drawn),78%
10,CCc1ccc(C(=O)CC2(O)C(=O)N(C(C)C)c3ccccc32)cc1 (stereo not drawn),79%
11,CCc1ccc(NC(=O)c2cnn3c(C(F)F)cc(C)nc23)cc1,96%
12,Cc1cc2cc(CN(CC3COCCO3)S(=O)(=O)c3ccc(F)cc3)c(=O)[nH]c2cc1C (stereo not drawn),103%
13,COc1cccc(CNC(=O)c2ccc(-c3nc(CS(=O)c4ccccc4)c(C)o3)cc2)c1 (stereo not drawn),92%
14,CCOc1ccc2nc(NCCNC(=O)NCc3ccccc3)c(C#N)cc2c1,98%
15,Cc1ccccc1C(=O)NCC(c1cccnc1)N1CCc2ccccc21 (stereo not drawn),44% (active)
16,CCc1ccc(OC(C)C(=O)N2CCC(c3nc4ccccc4s3)CC2)cc1 (stereo not drawn),28% (active)
17,CN1C(=O)C(Cc2ccccc2)NC1=S (stereo not drawn),77%
18,COc1cccc(CNC(=O)Cn2c(C)c3cnn(-c4ccccc4)c(=O)c3c2C)c1,94%
19,CCN(CC)C(C)C#Cc1ccccc1 (stereo not drawn),95%
20,O=C(CCn1nc(-c2ccccc2)c2ccccc2c1=O)Nc1ccccc1,69%
21,O=C(Nc1ccc(OC(F)(F)F)cc1)C1CCCN(S(=O)(=O)c2ccc(Br)s2)C1 (stereo not drawn),80%
22,CCCc1nn2c(=O)cc(COC(=O)c3ccccc3NC(=O)c3ccc(OCC)cc3)nc2s1,49%
23,CCN1CCN(c2ncc3c(n2)CCN(Cc2cc(F)cc(F)c2)C3)CC1,90%
24,CCOc1ccc(CCNc2nc3c(-c4ccc(C)cc4)nnn3c3ccccc23)cc1OCC,88%

row,SMILES,survival
1,COc1ccc(OC)c(S(=O)(=O)Nc2cc3c(C(C)=O)c(C)oc3c3ccccc23)c1,52%
2,COc1cccc(C(=O)Nc2nc(-c3nnn(-c4cccc(Cl)c4C)c3C)ns2)c1,-5% (active)
3,Cc1ccc2c(=O)cc(C(=O)Nc3c(C(=O)c4ccccc4)oc4ccccc34)oc2c1C,82%
4,Cc1cccc(-c2nc(CCNC(=O)c3ccc(Br)o3)cs2)c1,89%
5,CCCCCn1c(=O)[nH]c2cc(C(=O)N3CCN(c4cccc(Cl)c4)CC3)ccc2c1=O,71%
6,CN1C(C(=O)c2ccccc2)=C(OC(=O)c2ccc(Br)cc2)c2ccccc2S1(=O)=O,123%
7,CCOc1ccccc1C1Nc2ccccc2-c2nnc(SCc3ccccc3)nc2O1 (stereo not drawn),44% (active)
8,CC(=O)N1CCc2cc(Br)cc(S(=O)(=O)CCC(=O)N3CCN(c4ccccc4)CC3)c21,53% (active)
9,Cc1c(C(=O)N(Cc2ccc(N(C)C)cc2)C2CCS(=O)(=O)C2)oc2ccccc12 (stereo not drawn),42% (active)
10,Cc1cc(C)c(NC(=O)CSc2nc(=O)n(Cc3cccnc3)c3c2CCC3)c(C)c1,104%
11,O=C(NCc1cccn1Cc1ccccc1)Nc1ccc(Br)cc1F,66%
12,COc1ccc(N(C(=O)c2ccc(OC)c(OC)c2)S(=O)(=O)c2ccc(Cl)cc2)cc1,80%
13,CCOC(=O)C1CCN(S(=O)(=O)c2cc3c4c(c2)CC(=O)N4CCC3)CC1,83%
14,COc1ccc2nc(N(Cc3cccnc3)C(=O)c3ccc4c(c3)OCCO4)sc2c1,65%
15,CC(=O)c1cccc(NC(=O)CCn2nc(C)c(S(=O)(=O)N3CCCCC3)c2C)c1,134%
16,Cc1ccc2cccc(NC(=O)COc3ccccc3Cl)c2n1,179%
17,COc1ccc(C(=O)NCC(c2cccnc2)N2CCc3ccccc32)cc1OC (stereo not drawn),57%
18,O=C(O)c1cc(-c2ccccc2)nn1Cc1ccccc1,73%
19,Cc1ccc(NC(=O)Nc2cn(CC(C)C)c(=O)c3ccccc23)cc1N(C)C,78%
20,O=C(NC1CC(=O)N(c2cccc(F)c2)C1)c1ccc(S(=O)(=O)N2CCOCC2)cc1 (stereo not drawn),76%
21,Cn1nc(C(=O)NCc2cccc(Cl)c2)c2c1-c1ccccc1SC2,74%
22,Cc1ccc(COc2ccc(-c3cc(C(F)(F)F)n4nc(C)cc4n3)cc2)cc1,137%
23,Cc1ccc(CNC(=O)CCCn2c(=O)c3ccccc3n(CC(=O)Nc3ccc(C)c(C)c3)c2=O)cc1,78%
24,CCOC(=O)CSc1nnc2n(-c3ccccc3)c(=O)c3c4c(sc3n12)COC(C(C)C)C4 (stereo not drawn),74%

row,SMILES,survival
1,Cc1ccc(CSC2=Nc3ccccc3C3=NC(CCC(=O)NCc4cccs4)C(=O)N23)cc1 (stereo not drawn),94%
2,COc1nc(Nc2ccc(C)cc2)nc(NC2CCCC2)n1,81%
3,COc1ccc(CCNC(=O)C2COc3ccccc3C2)cc1OC (stereo not drawn),75%
4,CCc1ccc(CNC(=O)Cc2ccc(NC(=O)N3CCSc4ncccc43)cc2)cc1,94%
5,O=C(CSc1ccccn1)Nc1cccc(F)c1,85%
6,CC1CCN(c2nc3ccc(C(=O)NCc4ccc(Cl)cc4)cc3s2)CC1,128%
7,CCc1ccc(OCC(=O)Nc2ccc3oc(-c4ccc(OC)cc4)nc3c2)cc1,62%
8,Cc1ccc2nc(-c3c[nH]c4ccccc34)c(Nc3ccccc3C)n2c1,96%
9,Cc1cccc(N2CCN(C(=O)c3cc4c(=O)n(C)c5ccccc5c4s3)CC2)c1C,47% (active)
10,O=S(=O)(c1ccc(-c2csc(=Nc3ccc(F)cc3)n2CCCCCCO)cc1)N1CCCC1,56%
11,O=S(=O)(Nc1cccc(C(F)(F)F)c1)c1ccc(NS(=O)(=O)c2ccc3c(c2)OCCO3)cc1,6% (active)
12,COc1cc(C(=O)Nc2ccccc2-c2nc(-c3ccccc3)no2)cc(OC)c1OC,66%
13,O=C(/C=C/c1ccccc1)Nc1ccccc1N1CCN(c2ccccc2)CC1,106%
14,CC(=O)NCCc1nc2ccccc2n1CCCCOc1ccc(Cl)cc1,61%
15,Cc1ccc(CNC(=O)CSc2nc(=O)[nH]c3c2CCCC3)cc1,76%
16,N#CC1=C(N)SC(N)=C(C#N)C1CCC1CCCCC1,2% (active)
17,Cc1ccc(NC(=O)C2CCCN2S(=O)(=O)c2ccc3c(c2)n(C)c(=O)c(=O)n3C)cc1 (stereo not drawn),87%
18,COc1ccc(S(=O)Cc2ccc(C(=O)N3CCN(c4cccc(C)c4C)CC3)o2)cc1 (stereo not drawn),79%
19,COc1ccc(C(=O)Nc2nnc(S(=O)(=O)N(CC(C)C)c3ccc(C)cc3)s2)cc1OC,68%
20,COc1ccc(C(=O)NC(c2ccc(Cl)cc2)c2cc(Cl)c3cccnc3c2O)cc1 (stereo not drawn),88%
21,COc1ccc(NC(=O)N2CCOc3ccc(Cl)cc32)cc1,44% (active)
